Test results taken from PubChem BioAssay (NCI).
Compounds without any hit were thinned out: in the full panel of roughly 83,000, 20% have a hit.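 A percent growth of 40 corresponds to 60% growth inhibition; 0 means no net growth; -100 means all cells died. Active threshold: below 10.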 Calls of active or inactive are those of the source.

tested on: MDA-MB-468 breast; assay: NCI-60 one-dose screen, 48 h (100 = growth as untreated, 0 = no growth, -100 = all killed); details: 10 µM unless noted

Compound | growth
CC1(C)CC[C@]23CC[C@]4(C)[C@H](CC[C@@H]5[C@@]6(C)CCCNC(C)(C)[C@@H]6CC[C@]54C)[C@H]2[C@H]1OC3 | -50.5% (active)
COc1ccc2cc(-c3nc4ccccc4s3)c(Cl)nc2c1OC | 103% (inactive)
O=C1c2ccccc2OC=C(c2ccccc2)N1CCCCN1CCCCC1 | -6.27% (active)
CCC1(C2CCCC2)NC(=O)NC1=O (configuration not stated) | 101% (inactive)
Cc1ccc(C(C)C)cc1C(=O)C[n+]1ccccc1 | 107% (inactive)
O=C(Nc1ccc(C23CC4CC(CC(c5ccccc5)(C4)C2)C3)cc1)c1cccs1 | 38.6% (inactive)
COc1ccccc1S(=O)(=O)Nc1ccc2c(c1)CN(C)C(=O)N2 | 21.1% (inactive)
C#CCOc1ccc(C2=NN(CC3CC3)C3N=C(Cl)c4ncn(CC5CC5)c4N23)cc1OCC#C (configuration not stated) | 66.2% (inactive)
COc1ccc(C(=O)C2=CC(=O)C(=O)C2)cc1OC | 108% (inactive)
COC(=O)c1nc(-c2ccccc2)oc1S(=O)(=O)N1CCCC(C)C1 (configuration not stated) | 29.2% (inactive)
Cc1cc(C2=NNC(=O)Cc3cc4c(cc32)OCCO4)cc(C)c1N | 9.52% (active)
Cc1[nH]c2ncnc(Oc3ccc(NC(=O)Nc4ccc(Cl)c(C(F)(F)F)c4)cc3)c2c1C | 69.5% (inactive)
Cc1cc(-c2ccc3nc(N)sc3c2)nc2ccc3[nH]ncc3c12 | 5.34% (active)
CC1=C(NCCN2CCCC2)C(=O)c2c(OCc3cccc(Cl)c3)cccc2C1=O | 69.6% (inactive)
Nc1c(C(=O)Nc2ccccc2)sc2nc3c(cc12)CCCC3 | 31.1% (inactive)
N=C1c2nc3n(c2C(=O)c2nc4n(c21)CCCC4)CCCC3 | 68.1% (inactive)
O=[N+]([O-])/C(=C/c1ccccc1)c1ccccc1 | 99% (inactive)
Fc1ccc(-c2cnc3nonc3n2)c(F)c1 | 73.3% (inactive)
CC(C)CSc1nc(Nc2ccccc2)c(C#N)c(-c2ccc(F)cc2)n1 | 16.4% (inactive)
COc1ccc(-c2nc(S(=O)(=O)c3ccccc3)c(S(=O)CC(=O)N3CCC(C)CC3)o2)cc1 (configuration not stated) | -15% (active)
FC(F)(F)c1cc(Nc2ccc3c(OCCCN4CCOCC4)cccc3n2)ccc1Cl | 38.3% (inactive)
COc1cc(Nc2ccnc3ccc(Br)cc23)cc(OC)c1OC | 14.9% (inactive)
C=C1C(=O)O[C@H]2[C@H]1CC/C(COC(=O)/C=C\C(=O)NCc1ccc(Cn3c(=O)sn(-c4ccccc4)c3=O)cc1)=C\CC[C@@]1(C)O[C@@H]21 | 30.5% (inactive)
O=S(=O)(Cc1ccccc1)c1ccccc1 | 102% (inactive)
COc1cccc(C(=O)Nc2cccc(C#Cc3cccc4[nH]nc(N)c34)c2)c1 | 24.5% (inactive)
COc1cccc(CC(C)=C(c2ccc(OCCN3CCCCC3)cc2)c2ccc(OCCN3CCCCC3)cc2)c1 | -82.8% (active)
O=C1COCCN1c1ccc(Nc2nc(Cl)nc(OCc3cn(Cc4ccccc4)nn3)n2)cc1 | 62.1% (inactive)
